{
  "source": "PubChem BioAssay AID588350",
  "about": "(The Scripps Research Institute Molecular Screening Center, 2011)",
  "note": "Out of some 1,900 compounds screened, about 1,200 (63%) were called active.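 Rule for the calls: active = mean activation above the mean of solvent-only control wells plus 3 SD (cut at about 22% in these data); inactive = the rest.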 The set was probably picked from earlier hits. The entries come from a sample that favours actives as a whole.",
  "data": [
    {"assay": "GAA30 FXN promoter activators, confirmation, counter-screen for GAA850 frataxin promoter activator project, cell-based, luminescence, HEK293, lucGAA30, triplicate (AID 588350);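 note: counterscreen of GAA850 promoter hits where activity marks nonselective or luminescence artifacts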", "conditions": "HEK293 lucGAA30 FXN promoter luciferase, 24 h; at 6 µM; stronger effect = higher value", "values": [
      {"smiles": "CC(C)(C)c1ccc(OC(=O)N2CCCCC2)cc1", "activation": "101% (active)"}
    ]}
  ]
}
